Literature values in PubChem BioAssay AID977608.
Among all 4,300 compounds or so, about 4,300 (100%) were called active. The limit is not given here; nearly all actives have IC50 up to about 1400 µM. The set was probably picked from earlier hits. This is one part of the list.

Assay: protein-ligand inhibition affinities from structures – PDB-derived complexes (AID 977608)

## Oc1ccc(Nc2nc(-c3ccc(Cl)cc3)cs2)cc1
Literature IC50, protein: Sphingosine kinase 1, PDB entry 3vzd
  IC50: 0.5 µM (active)

## Cc1nc2ccc(Br)cc2c(-c2ccc(Cl)cc2)c1[C@H](OC(C)(C)C)C(=O)O
Literature IC50, protein: Gag-Pol polyprotein (A128T mutation), PDB entry 4gvm
  IC50: 0.78 µM (active)
Literature IC50, protein: Gag-Pol polyprotein, PDB entry 4gw6
  IC50: 0.63 µM (active)

## NC(N)c1ccc(CNC(=O)[C@@H]2CCN2C(=O)[C@H](NCC(=O)O)C2CCCCC2)cc1
Literature IC50, protein: bovine trypsin, PDB entry 1k1p
  IC50: 0.0119 µM (active)

## CNC(=O)[C@H](Cc1cnc[nH]1)NC(=O)CN(CCCc1ccccc1)CC(=O)O
Literature IC50, protein: human insulin degrading enzyme (ide), PDB entry 4gs8
  IC50: 0.1 µM (active)

## O=c1ccn([C@H]2C[C@H](O)[C@@H](CO[P+](O)(O)N[P+](O)(O)O[P+](O)(O)O)O2)c(=O)[nH]1
Literature IC50, protein: Human dUTPase, PDB entry 3ehw
  IC50: 15.2 µM (active)

## O=c1ccn([C@@H]2O[C@H](CO[P+](O)(O)O[P+](O)(O)O)[C@@H](O)[C@H]2O)c(=O)[nH]1
Literature IC50, protein: human O-GlcNAc transferase and a thioglycopeptide, PDB entry 4gz3
  IC50: 1.8 µM (active)

## COc1cc(Nc2ncc(F)c(Nc3ccc4c(n3)N(CO[P+](O)(O)O)C(=O)C(C)(C)O4)n2)cc(OC)c1OC
Literature IC50, protein: Bromodomain-containing protein 4 BRD4-1, PDB entry 4o75
  IC50: 21 µM (active)

## Cc1noc(C)c1-c1ccc2c(Nc3ccccc3C(C)(C)C)c(C(=O)O)cnc2c1
Literature IC50, protein: BROMODOMAIN-CONTAINING PROTEIN 4, PDB entry 4bw1
  IC50: 1.26 µM (active)

## Cc1noc(C)c1-c1ccc2c(Nc3ccccc3C(C)(C)C)c(C(=O)O)cnc2n1
Literature IC50, protein: BROMODOMAIN-CONTAINING PROTEIN 4, PDB entry 4bw2
  IC50: 6.31 µM (active)

## COc1nc2c(Nc3ccccc3C(C)(C)C)c(C(=O)O)cnc2cc1-c1c(C)noc1C
Literature IC50, protein: BROMODOMAIN-CONTAINING PROTEIN 4, PDB entry 4bw3
  IC50: 0.5 µM (active)

## CCc1cc(Sc2ncc(C(=O)O)[nH]2)nc([C@H]2CCCC[C@@H]2C(=O)NCc2ccc(Cl)c(Cl)c2)n1
Literature IC50, protein: Phosphopantetheine adenylyltransferase, PDB entry 4nah
  IC50: 0.49 µM (active)

## CCc1cc(-c2nc(O)c(C(N)=O)c(=O)[nH]2)nc([C@H]2CCCC[C@@H]2C(=O)NCc2ccc(Cl)c(Cl)c2)n1
Literature IC50, protein: Phosphopantetheine adenylyltransferase, PDB entry 4nau
  IC50: 0.00087 µM (active)

## COc1cc(OC)nc(C2CCCCC2C(=O)NCc2ccc(Cl)c(Cl)c2)n1 (centres undefined)
Literature IC50, protein: Phosphopantetheine adenylyltransferase, PDB entry 4nat
  IC50: 0.33 µM (active)

## N[C@@H](C(=O)O)[C@H](O)[C@@]1(C(=O)O)CC[C@H](C[C@H](NC(=O)c2cc(Cl)c(O)c(Cl)c2)C(=O)O)N1
Literature IC50, protein: Glutamate receptor 2, PDB entry 4gxs
  IC50: 100 µM (active)

## OS(O)(O)c1cc(N=C=S)ccc1/C=C/c1ccc(N=C=S)cc1S(O)(O)O
Literature IC50, protein: human soluble Adenylyl Cyclase TYPE 10, PDB entry 4clz
  IC50: 43 µM (active)

## O=C(NCCCNCc1cc(Cl)cc(Cl)c1)Nc1ccccc1O
Literature IC50, protein: Trypanosoma brucei methionyl-tRNA synthetase, PDB entry 4mw0
  IC50: 0.039 µM (active)

## CC[C@H](C)[C@H](NC(=O)[C@H](CC(N)=O)NC(=O)[C@H](Cc1ccccc1)NC(=O)[C@H](Cc1c[nH]c2ccccc12)NC(=O)[C@H](CC(N)=O)NC(C)=O)C(=O)N[C@H](C(=O)N[C@@H](CC(N)=O)C(=O)N[C@]1(C)CCCCCC[C@@](C)(C(=O)N[C@H](C(=O)N[C@@H](CCNC(=O)CNC(=O)[C@@H](N)CO[P+](O)(O)O)C(=O)N[C@@H](CCCCN)C(=O)N[C@@H](CCCCN)C(=O)N[C@@H](CCCCN)C(=O)O)[C@@H](C)CC)NC(=O)[C@H](Cc2c[nH]c3ccccc23)NC(=O)[C@H](CC(C)C)NC1=O)[C@@H](C)O
Literature IC50, protein: HIV-1 neutralizing antibody 4E10 Fab, PDB entry 4ngh
  IC50: 0.03 µM (active)

## CC[C@H](C)[C@H](NC(=O)[C@H](CC(N)=O)NC(=O)[C@H](Cc1ccccc1)NC(=O)[C@H](Cc1c[nH]c2ccccc12)NC(=O)[C@H](CC(N)=O)NC(C)=O)C(=O)N[C@H](C(=O)N[C@@H](CC(N)=O)C(=O)N[C@]1(C)CCCCCC[C@@](C)(C(=O)N[C@H](C(=O)N[C@@H](CCCCN)C(=O)N[C@@H](CCCCN)C(=O)N[C@@H](CCCCN)C(=O)N[C@@H](CCCCN)C(=O)O)[C@@H](C)CC)NC(=O)[C@H](Cc2c[nH]c3ccccc23)NC(=O)[C@H](CC(C)C)NC1=O)[C@@H](C)O
Literature IC50, protein: HIV-1 neutralizing antibody 4E10 Fab, PDB entry 4nhc
  IC50: 0.046 µM (active)

## Cn1ncnc1[C@H]1c2n[nH]c(=O)c3cc(F)cc(c23)N[C@@H]1c1ccc(F)cc1
Literature IC50, protein: Poly [ADP-ribose] polymerase 1 PARP1, PDB entry 4pjt
  IC50: 0.00057 µM (active)

## NC(=O)c1sc(Nc2ccccc2)nc1N
Literature IC50, protein: Cyclin-dependent kinase 2, PDB entry 3rzb
  IC50: 100 µM (active)

## Nc1nc(Nc2cccc(S(N)(=O)=O)c2)sc1C(=O)c1ccccc1
Literature IC50, protein: Cyclin-dependent kinase 2, PDB entry 3rni
  IC50: 6.7 µM (active)

## CS(=O)(=O)c1ccc(C(=O)Nc2cccc(-c3cn4ccnc4c(Nc4ccc(C(=O)N5CCOCC5)cc4)n3)c2)cc1
Literature IC50, protein: Tyrosine-protein kinase BTK, PDB entry 4ot6
  IC50: 1.2 µM (active)

## O=C(Nc1ccc2[nH]nc(-c3ccncc3)c2c1)[C@@H]1CCN(CC(=O)N2CCN(c3ccc(-c4ncccn4)cc3)CC2)C1
Literature IC50, protein: Haspin, PDB entry 4qtc
  IC50: 0.398 µM (active)
Literature IC50, protein: Mitogen-activated protein kinase 8 JNK1, PDB entry 4qtd
  IC50: 1.08 µM (active)

## O=C1NC(=Nc2ccccc2)N=C1Cc1ccc2c(c1)OCO2
Literature IC50, protein: Serine/threonine-protein kinase pim-1, PDB entry 4gw8
  IC50: 0.88 µM (active)

## C/C=C\CCC[C@H](C(=O)N1CCC[C@H]1C(=O)OC)N(C)C(=O)[C@H](C)NC(=O)[C@H](CC(C)C)NC(=O)C[C@H](O)[C@H](Cc1ccccc1)NC(=O)c1cc(NS(C)(=O)=O)cc(C(=O)N[C@H](C)c2ccccc2)c1
Literature IC50, protein: Beta-secretase 1 (K75A,E77A mutation), PDB entry 4dvf
  IC50: 0.128 µM (active)

## O=C(O)c1cc2ccccc2o1
Literature IC50, protein: Adenylate cyclase type 10 hsolAC, PDB entry 4oyp
  IC50: 1000 µM (active)

## CCc1nc(N)nc(N)c1-c1ccc2c(c1)N(CCNC(C)=O)C(=O)C(C)(C)O2
Literature IC50, protein: human Renin, PDB entry 2g1r
  IC50: 0.02 µM (active)

## C[C@H](N[C@@H](CCc1ccccc1)C(=O)O)C(=O)N1CC=C[C@H]1C(=O)O
Literature IC50, protein: HUMAN TESTICULAR ANGIOTENSIN I-CONVERTING ENZYME, PDB entry 1uze
  IC50: 0.00127 µM (active)

## NC[C@@](O)(c1ccc(Cl)cc1)c1ccc(-c2cn[nH]c2)cc1
Literature IC50, protein: CAMP-DEPENDENT PROTEIN KINASE CATALYTIC SUBUNIT ALPHA, PDB entry 4axa
  IC50: 0.01 µM (active)

## NC1NC(=O)c2[nH]cnc2N1 (centres undefined)
Literature IC50, protein: human Purine nucleoside phosphorylase, PDB entry 1v2h
  IC50: 5 µM (active)

## CO[C@@H]([C@@H]1O[C@H](C(=O)O)C[C@H](NC(N)N)[C@H]1NC(C)=O)[C@H](O)CO
Literature IC50, protein: Neuraminidase, PDB entry 4mwu
  IC50: 0.00324 µM (active)
Literature IC50, protein: Neuraminidase, PDB entry 4mwy
  IC50: 0.0896 µM (active)
